This passage reports growth results from PubChem BioAssay (NCI).

Compounds without any hit were thinned out: in the full panel of roughly 83,000, 20% have a hit.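 Percent growth is the endpoint: 0 to 100 indicates growth inhibition (40 means 60% inhibition), 0 means no net growth, and negative values indicate cell death.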 Unmarked numbers belong to inactive results. The source made the active and inactive calls. The calls were made as follows: active = growth percent below 10; inactive = the rest.

The test system of the first test is CCRF-CEM leukemia. Description: NCI-60 one-dose screen, 48 h (100 = growth as untreated, 0 = no growth, -100 = all killed). The settings on record: 10 µM.
Regarding `COc1cc(-c2nn(-c3ccc(NC(=O)NCCNS(=O)(=O)c4ccc(F)cc4)cc3)cc2-c2ccncc2)ccc1Cl`, the growth is 9.28% (active).
The same measure, in the same setting: the result for `COC(=O)C1(O)NC(=C(C#N)C#N)C(C#N)=C1C(=O)c1ccc(OC)c(OC)c1` (stereo unspecified) reads 92.1%; that for `Cc1cc(SCc2ccccc2)nc(N)n1`, 88.1%.
`O=C(Nc1nc(-c2ccccc2)nc2c1sc(=S)n2-c1ccccc1)C(F)(F)F`: the growth is 80.8%.
As to `S=c1cnc2ccccc2[nH]1`, the growth was 103%.
As for `O=C(NCCCNS(=O)(=O)c1ccc(Cl)cc1)Nc1ccc(-n2cc(-c3ccncc3)c(-c3ccc(Cl)c(O)c3)n2)cc1`, the growth is 23.5%.
As to `C1CN(CC2CCC(CN3CCOCC3)O2)CCO1` (stereo unspecified), the growth is 50.4%.
Same read-out and setting: with `NC(N)=N/N=C(\c1ccccc1)C(O)c1ccccc1` (stereo unspecified) the figure was 92.7%.
For `CCOC(=O)c1cc(C(=O)c2cc(OC)cc(OC)c2)n2nc(C)ccc12`, the growth was 13.7%.
For the compound `COc1ccc(/C=C2\CCCC3C2=Nc2ccccc2NC3c2ccc(OC)cc2)cc1` (stereo unspecified), the growth is 80.4%.
Consider `CCN(CC)CC(=O)N(CC)c1ccc(C)c(Cl)c1`, for which the growth is 93.8%.
With `O=C(CC(CC(=O)c1ccccc1)c1ccccc1O)c1ccccc1`, the growth was 98.6%.
Same read-out and setting: with `COc1cc(-c2nn(-c3cccc(NC(=O)CCN4CCN(Cc5ccccc5)CC4)c3)cc2-c2ccncc2)ccc1Cl` the figure was 4.24% (active); with `Cc1cc(=O)n2nnc3cc(Cl)c(Cl)cc3n12`, 23.1%; with `CCNCC(=O)Nc1ccc(C(=O)OCC)cc1`, 96.4%.
Same read-out and setting: with `NNC(=O)Oc1c(Cl)cc(Cl)cc1[N+](=O)[O-]` the figure was 100%; with `CN1CCN(CCC(=O)Nc2cccc(-n3cc(-c4ccncc4)c(-c4ccc(Cl)c(O)c4)n3)c2)CC1`, 24.9%; with `O=S(=O)(O)c1cccc(Nc2ccc3ccccc3c2)c1`, 95.6%.
On to `CCN(CC)CCOc1ccc2c(c1O)C(=O)c1ccccc1C2=O`, for which the growth was 77.2%.
As to `S=C(SSC(=S)N(c1ccccc1)c1ccccc1)N(c1ccccc1)c1ccccc1`, the growth was 87.9%.
On to `CN1CCN(CC(=O)Nc2cccc(-n3cc(-c4ccncc4)c(-c4ccc(Cl)c(O)c4)n3)c2)CC1`, for which the growth was 23.9%.

In the next test the test system is MOLT-4 leukemia. The test is described as above. The conditions noted are these: 10 µM.
In the case of `CCc1ccc(-c2ccc(-n3nc(C)c4c(N)nc(Cc5ccccc5)nc43)cc2)cc1`, the growth is 55.7%.
With `O=C(Nc1ccc(F)cc1)c1cc2ccccc2cc1O`, the growth was 46.9%.
On to `Nc1nccc(OCCO)n1`, for which the growth is 99.9%.
Still for that read-out and setting: with `O=C(CCCCNC(=O)c1nc(-c2ccccc2)n(-c2ccccc2)n1)NO` the figure was 58.1%; with `COc1cc(-c2nn(-c3ccc(NC(=O)NCCNS(=O)(=O)c4ccc(F)cc4)cc3)cc2-c2ccncc2)ccc1Cl`, 11.6%.
Consider `O=C(Nc1ccc2c(O)cc(S(=O)(=O)O)cc2c1)c1ccc([N+](=O)[O-])cc1`, for which the growth is 63.7%.
In the case of `COC(=O)C1(O)NC(=C(C#N)C#N)C(C#N)=C1C(=O)c1ccc(OC)c(OC)c1` (stereo unspecified), the growth was 92.1%.
Regarding `C=CCn1c(SCC(=O)Nc2ccc(C(=O)/C=C/c3ccc(OC)cc3)cc2)nnc1-c1ccc(OC)c(OC)c1`, the growth was 49.7%.
For `COc1cc(NC(=O)Nc2cnc(Nc3ccc(N4CCOCC4)cc3)nc2Oc2cccc(OC)c2)cc(OC)c1`, the growth is 61.3%.
On to `O=C(CCl)Nc1ccc(Cc2ccc(NC(=O)CCl)cc2)cc1`, for which the growth is -4.84% (active).
On to `Cc1cc(SCc2ccccc2)nc(N)n1`, for which the growth was 98.5%.
With `Cc1nn(-c2ccc(-c3ccc(OC(F)(F)F)cc3)cc2)c2nc(Cc3ccccc3)nc(N)c12`, the growth was 68.6%.
As for `O=C(Nc1nc(-c2ccccc2)nc2c1sc(=S)n2-c1ccccc1)C(F)(F)F`, the growth is 77.2%.
For `S=c1cnc2ccccc2[nH]1`, the growth was 91.7%.
The same measure, in the same setting: the result for `O=C(CSc1nnc(-c2ccc(Cl)cc2)o1)Nc1ccc(C(=O)/C=C/c2ccc(Cl)cc2)cc1` reads 92.6%; that for `CN(C)CCN(Cc1ccccc1)c1ccc2ccccc2n1`, 104%; that for `CCN(CC)CCOc1cccc2c1C(=O)c1cccc(OCCN(CC)CC)c1C2=O`, 8.32% (active).
Consider `O=C(NCCCNS(=O)(=O)c1ccc(Cl)cc1)Nc1ccc(-n2cc(-c3ccncc3)c(-c3ccc(Cl)c(O)c3)n2)cc1`, for which the growth was 15.6%.
On the same count and under the same terms, with `C1CN(CC2CCC(CN3CCOCC3)O2)CCO1` (stereo unspecified) the figure was 68.2%.
The same measure, in the same setting: the result for `NC(N)=N/N=C(\c1ccccc1)C(O)c1ccccc1` (stereo unspecified) reads 99.9%; that for `N#CC1=C(N)Oc2cc(N)ccc2C1c1cccnc1` (stereo unspecified), 89.6%; that for `CCOC(=O)c1cc(C(=O)c2cc(OC)cc(OC)c2)n2nc(C)ccc12`, 29.5%.
In the case of `COc1cc(C)ccc1Oc1nc(Nc2ccc(N3CCOCC3)cc2)ncc1NC(=O)Nc1cc(C(F)(F)F)cc(C(F)(F)F)c1`, the growth was 19.2%.
As to `COc1ccc(/C=C2\CCCC3C2=Nc2ccccc2NC3c2ccc(OC)cc2)cc1` (stereo unspecified), the growth is 72%.
Turning to `CCN(CC)CC(=O)N(CC)c1ccc(C)c(Cl)c1`, the growth is 65.1%.
Take `O=C(CC(CC(=O)c1ccccc1)c1ccccc1O)c1ccccc1`: the growth was 105%.
The same measure, in the same setting: with `C=C(C)[C@@H]1CC[C@]2(COCCC#N)CC[C@]3(C)[C@H](CC[C@@H]4[C@@]5(C)Cc6c([nH]c7ccccc67)C(C)(C)[C@@H]5CC[C@]43C)[C@@H]12` the figure was 86.1%.
In the case of `Fc1ccc2[nH]cc(-c3nc(-c4ccsc4)cs3)c2c1`, the growth was 78%.
In the case of `COc1cc(-c2nn(-c3cccc(NC(=O)CCN4CCN(Cc5ccccc5)CC4)c3)cc2-c2ccncc2)ccc1Cl`, the growth was 5.06% (active).
Regarding `Cc1cc(=O)n2nnc3cc(Cl)c(Cl)cc3n12`, the growth is 59.2%.
Same read-out and setting: with `O=C(/C=C/C=C/c1c(C2CC2)nc2ccccc2c1-c1ccc(F)cc1)c1cccs1` the figure was 8.46% (active); with `CC(=O)[C@H]1CC[C@]2(C)[C@@H]1CC[C@@H]1[C@@]3(C)CC(CCC#N)(CCC#N)C(=O)C(C)(C)[C@@H]3CC[C@]12C`, 96.3%.
Turning to `CCNCC(=O)Nc1ccc(C(=O)OCC)cc1`, the growth was 87.5%.
On the same count and under the same terms, with `S=C(NCc1ccccc1)NCc1ccccc1` the figure was 94.9%; with `NNC(=O)Oc1c(Cl)cc(Cl)cc1[N+](=O)[O-]`, 97.6%.
With `CN1CCN(CCC(=O)Nc2cccc(-n3cc(-c4ccncc4)c(-c4ccc(Cl)c(O)c4)n3)c2)CC1`, the growth is 25.6%.
Consider `O=S(=O)(O)c1cccc(Nc2ccc3ccccc3c2)c1`, for which the growth was 95.3%.
Turning to `CCN(CC)CCOc1ccc2c(c1O)C(=O)c1ccccc1C2=O`, the growth was 72.3%.
For the compound `S=C(SSC(=S)N(c1ccccc1)c1ccccc1)N(c1ccccc1)c1ccccc1`, the growth was 93.9%.
The same measure, in the same setting: with `CN1CCN(CC(=O)Nc2cccc(-n3cc(-c4ccncc4)c(-c4ccc(Cl)c(O)c4)n3)c2)CC1` the figure was 26.4%.
